CYP2C19 inhib: blockers of cytochrome P450 2C19 activity – biochemical, luminescence, ADME assay, primary screen; P33261; CYP2C19 Supersomes, luciferin-H EGE luminescence, 30 min; inhibition, % at 5 µM; actives 21% (n = 96,000); AID 778, 2007;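 active means CYP2C19 inhibition above a set limit at 5 µM in the primary screen, cut at about 50% in these data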
Target sequence (P33261 whole entry, looked up): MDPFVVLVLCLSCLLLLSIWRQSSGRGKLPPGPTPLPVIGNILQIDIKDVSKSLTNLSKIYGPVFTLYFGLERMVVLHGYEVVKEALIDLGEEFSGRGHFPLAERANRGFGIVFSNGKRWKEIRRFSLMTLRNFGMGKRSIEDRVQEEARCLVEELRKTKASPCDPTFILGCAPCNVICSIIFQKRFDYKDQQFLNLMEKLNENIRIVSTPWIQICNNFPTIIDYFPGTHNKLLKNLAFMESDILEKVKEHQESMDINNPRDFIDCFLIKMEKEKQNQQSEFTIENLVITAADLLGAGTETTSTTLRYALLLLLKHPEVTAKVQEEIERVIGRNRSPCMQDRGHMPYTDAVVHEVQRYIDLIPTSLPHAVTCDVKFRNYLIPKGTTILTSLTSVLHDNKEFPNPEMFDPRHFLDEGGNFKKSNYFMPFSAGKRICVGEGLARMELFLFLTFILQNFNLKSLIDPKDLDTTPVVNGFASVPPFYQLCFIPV
CYP2C9 act: human CYP2C9 activators, primary screen, biochemical, luminescence. recombinant CYP2C9, luciferin-H conversion; hits give high values; factor 1 = untreated enzyme, 0 = blocked. Cytochrome P450 2C9 (Homo sapiens), P11712. actives 1.4% (n = 96,000). activation factor at 5 µM;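 active means activation factor of 2 or more for CYP2C9 at a 5 µM dose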
CYP2C9 inhib: blockers of cytochrome P450 2C9 activity – biochemical, luminescence, ADME assay, primary screen. P11712. CYP2C9 Supersomes, luciferin-H conversion. inhibition, % at 5 µM. actives 20% (n = 96,000);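 active means blocking of liver enzyme CYP2C9 beyond about 50% at 5 µM, limit read from the data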
CYP2C19 activ: human CYP2C19 activators, primary screen, biochemical, luminescence | activation factor at 5 µM | recombinant CYP2C19, luciferin-H EGE luminescence; hits give high values; 0 = fully inhibited enzyme, 1 = untreated enzyme | 96,000 tested, under 10 active | Cytochrome P450 2C19 (Homo sapiens), P33261;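 active means activation factor of at least 2 at 5 µM in the primary screen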
Of the large screens only hits and unclear results are named; the others gave an inactive call. Only some compounds are listed: those with a hit (about 31% of all), similar ones and a draw of the others.

O=C1CCCc2ccccc2N1Cc1cccc(Cl)c1	CYP2C19 inhib 83.6, CYP2C9 inhib 72.5
COc1ccc(C2C(C#N)=C(C)NC3=C2C(=O)CC(C)(C)C3)c(OC)c1 (stereo not given)	none
CN(c1ccccc1C(=O)NCc1ccccn1)S(C)(=O)=O	none
CCSc1nc(C2CC2)cc(-c2ccco2)c1C#N	none
C(=N\c1nc2ccccc2n1Cc1ccccc1)/c1cccs1	none
COc1cccc(-c2nc(N3CCN(c4ccccc4)CC3)c3ccccc3n2)c1O	CYP2C9 inhib 55.1
Cc1cc(NC(=O)CNC(=O)C2CCCCC2)no1	none
Cc1ccc2c(CC(=O)N3CCN(S(=O)(=O)c4cccs4)CC3)coc2c1	CYP2C19 inhib 92.4, CYP2C9 inhib 79.6
COc1ccccc1NC(=O)CSc1ccc2nnc(-c3ccncc3)n2n1	none
CCCCCCCOC(=O)C1=C(C)Nc2ncnn2C1c1cccs1 (stereo not given)	CYP2C19 inhib 74, CYP2C9 inhib 64
Cc1cc(Nc2ccc(C)c(F)c2)n2ncnc2n1	none
COc1ccc(C)cc1NC(=O)CN1CCN(C/C=C/c2ccccc2)CC1	CYP2C19 inhib 88, CYP2C9 inhib 67
O=C(NNc1ccc([N+](=O)[O-])cc1)C12CC3CC(CC(C3)C1)C2	none
CC1CCN(C(=O)CSc2nnc(CSc3ncccn3)n2C)CC1	none
O=C(Cc1c(F)c(F)c(F)c(F)c1F)OC12CC3CC(C1)C(=O)C(C3)C2	CYP2C19 inhib 72
S=c1[nH]nc(-c2ccncc2)n1Cc1ccco1	CYP2C9 inhib 61
O=C(O)CCC(=O)N1CCc2cc(S(=O)(=O)N3CC=C(c4ccccc4)CC3)ccc21	none
COC(Cc1nnc(SC)n1-c1ccc(Cl)cc1)OC	none
CCOC(=O)C1CCN(c2nc3cc(OC)ccc3cc2C#N)CC1	CYP2C19 inhib 95.9, CYP2C9 inhib 95.9
FC(F)(F)C1=CC(c2ccc(Br)cc2)=NCCN1	none
CCSc1nc(=S)n(-c2ccccc2)c(C)c1C(C)=O	none
O=C(c1ccccc1-c1nc(-c2ccc(Cl)cc2)no1)N1CCCC1	CYP2C9 inhib 78.5
Cc1ccc(NC(=O)c2ccc(CSc3nnc(-c4ccncc4)n3C)cc2)c(C)c1	CYP2C9 inhib 66
COc1ccc(N2C(=O)c3ccccc3NC23CCC(C)CC3)cc1 (stereo not given)	none
CCOC(=O)c1sc(NC(=O)/C=C/c2cnn(CC)c2C)c(C(=O)OCC)c1C	none
CCOC(=O)c1nnn(-c2nonc2N)c1-c1cccs1	CYP2C19 inhib 67.6
C=CCNc1cc(C)oc(=O)c1C(=O)CCC	none
CCOC(=O)c1sc2ncn(C(C)C(=O)OC)c(=O)c2c1C (stereo not given)	CYP2C19 inhib 57, CYP2C9 inhib 54
C=CCNC(=S)NNC(=O)c1ccc(OCC)cc1	none
Cc1ccc(OCC(=O)N2CCC(N3CCCCCC3)CC2)cc1	none
COc1ccccc1OCc1ccc(C(=O)OCC2CCCO2)o1 (stereo not given)	CYP2C19 inhib 76
O=C(Cn1cnc2c(nnn2Cc2ccc(F)cc2)c1=O)N1CCN(c2ccccc2)CC1	none
O=C(CSc1ccc(Cl)cc1)NCC1CCCO1 (stereo not given)	none
O=C(Nc1ccc2ccccc2c1)c1cnccn1	CYP2C19 inhib 56.5
Cc1cc(NC(=O)C(C)Oc2ccc(Cl)cc2Cl)n(-c2ccccc2)n1 (stereo not given)	CYP2C19 inhib 75, CYP2C9 inhib 63
N#Cc1c(NC(=O)CSc2ncnc3sccc23)oc(-c2ccco2)c1-c1ccco1	CYP2C9 inhib 83.6
COc1ccc(C)cc1NC(=O)CN1CCN(S(=O)(=O)c2ccc(F)cc2)CC1	CYP2C19 inhib 52
CCOC(=O)c1[nH]c2cc(OC)c(OC)cc2c1NC(=O)c1ccc2c(c1)OCO2	none
CC(C)(C)NC(=O)Cn1cc(C#N)c2cc(Br)ccc21	CYP2C19 inhib 88
O=C1Nc2ccc(S(=O)(=O)N3CCCC3)c3cccc1c23	CYP2C19 inhib 83.2
CC(=C1C(=O)c2ccccc2C1=O)N1CCc2ccccc2C1	CYP2C19 inhib 81, CYP2C9 inhib 63
COc1ccccc1NC(=O)COc1ccc(/C=N/n2cnnc2)cc1OC	CYP2C19 inhib 56, CYP2C9 inhib 72
CCCCC(=O)NC(Nc1nc(C2CC2)cs1)(C(=O)OCC)C(F)(F)F (stereo not given)	CYP2C19 inhib 62.6
COc1cc2c3c(c1)-c1c(sn(-c4cc(OC)ccc4OC)c1=S)C(C)(C)N3C(=O)C2=O	none
CN(C(=O)COC(=O)c1nc(-c2ccccc2)n(-c2ccccc2)n1)C1CCS(=O)(=O)C1 (stereo not given)	none
Cn1c(SCC(=O)NCCN2C(=O)CSC2=O)nc2ccccc2c1=O	none
COCCOCCn1c(CCCO)nc2ccccc21	none
CCn1c(CC(=O)Nc2ccccc2)nnc1SCC(=O)Nc1ccccc1C(=O)OC	none
Cc1ccc(-c2nc3ccccc3c(=O)n2CCN2CCOCC2)cc1	none
Cc1ccccc1-c1noc(-c2ccccc2C(=O)N2CCCC2)n1	CYP2C19 inhib 63.4, CYP2C9 inhib 83.8
COc1ccc(NC(=O)c2noc3c2CCC3)cc1	CYP2C19 inhib 62.0
Cc1ccc(NCc2ccccc2O)cc1	CYP2C19 inhib 66
Cc1cc(=O)oc2cc(OC(C)C(=O)Nc3nccs3)ccc12 (stereo not given)	CYP2C19 inhib 81, CYP2C9 inhib 80
O=C1CCCc2ccccc2N1Cc1c(Cl)cccc1Cl	CYP2C19 inhib 95.7, CYP2C9 inhib 90.8
COc1ccc(OC)c(S(=O)(=O)N(C)CC(=O)N2CCN(c3cccc(Cl)c3)CC2)c1	CYP2C19 inhib 84.9, CYP2C9 inhib 91.8
CCOc1ccc2[nH]c(=O)c(CN(Cc3cccs3)C(CC)c3nnnn3C(C)(C)CC)cc2c1 (stereo not given)	CYP2C19 inhib 62.7, CYP2C9 inhib 87.3
COc1cccc(C(=O)N(CN2CCCC2=O)c2ccccc2OC)c1	none
Oc1ccccc1CNc1ccc(Br)cn1	none
Nc1c(S(=O)(=O)c2cccc(Cl)c2)c2nc3ccccc3nc2n1CCN1CCOCC1	none
CCOC(=O)Cc1csc(NC(=O)C2CCCN(S(=O)(=O)c3cnc[nH]3)C2)n1 (stereo not given)	none
COC(=O)c1ccc(/C=N\NC(=O)c2ccc(C)cc2Cl)cc1	none
CCOC(=O)c1nnn(-c2nonc2N)c1-c1cccc2ccccc12	CYP2C19 inhib 98.1, CYP2C9 inhib 83.7
CCOc1ccc(C2CC(c3ccc(OC)cc3)n3ncnc3N2)cc1 (stereo not given)	none
CCN(CC)C(=O)C1CCCN(c2ccc([N+](=O)[O-])cc2/C=N/NC(=O)c2ccc([N+](=O)[O-])cc2)C1 (stereo not given)	none
CS(=O)(=O)NCCSCc1ccc(Cl)cc1	none
Cc1cc(C)nc(N(C#N)CN2C(=O)c3ccccc3S2(=O)=O)n1	none
S=c1[nH]nc(COc2ccccc2)n1C1CCCCC1	CYP2C19 inhib 60

Compound activity (PubChem)
